Test systems include SK-MEL-2 melanoma; EKVX NSCLC; SN12C renal; UO-31 renal; TK-10 renal; ACHN renal; CAKI-1 renal; A498 renal; CCRF-CEM leukemia; MOLT-4 leukemia; SR leukemia; RPMI-8226 leukemia; OVCAR-8 ovarian; OVCAR-5 ovarian; OVCAR-4 ovarian; SK-OV-3 ovarian; IGROV1 ovarian; OVCAR-3 ovarian; HS 578T breast; NCI/ADR-RES ovarian.
Assay in all cases: NCI-60 one-dose screen, 48 h (100 = growth as untreated, 0 = no growth, -100 = all killed)
Common to all, as to conditions: 10 µM unless noted

The structures appear in SMILES notation. This is part of a sample that, as a whole, favours compounds with a hit. Of some 83,000 tested, about 20% had one in any assay.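 The endpoint reported here, percent growth, reads 100 for growth as untreated, 0 for no net growth and -100 for all cells dead.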 Unmarked numbers belong to inactive results. Activity calls are given as the source filed them. Rule for the calls: active = growth percent below 10; inactive = the rest.

Turning to `CCCCCCCCCCCCC1CCC(=O)O1` (stereo not given), the growth was 103% in the test with SK-MEL-2 melanoma; 92.7% in the test with EKVX NSCLC; 98.9% in the test with SN12C renal; 92.5% with UO-31 renal; 102% in the test with TK-10 renal; 97.3% in the test with ACHN renal. Further, the growth is 91.6% with CAKI-1 renal; 96.2% in the test on A498 renal; 105% in the test with CCRF-CEM leukemia; 95.5% in the test with MOLT-4 leukemia; 93.6% in the test on SR leukemia; 97.4% in the test with RPMI-8226 leukemia. The growth in the test with OVCAR-8 ovarian was 108%; in the test on OVCAR-5 ovarian, 85.4%; in the test on OVCAR-4 ovarian, 94.1%; in the test on SK-OV-3 ovarian, 102%; with IGROV1 ovarian, 86.7%; with OVCAR-3 ovarian it was 105%. Besides, the growth in the test with HS 578T breast was 108%; in the test on NCI/ADR-RES ovarian, 100%.
For the compound `Cc1ccsc1C(=O)CC(=O)C(F)(F)C(F)(F)C(F)(F)F`, the growth in the test on SK-MEL-2 melanoma is 115%; in the test with EKVX NSCLC it was 93%; with SN12C renal, 96.7%; with UO-31 renal, 86.5%; with TK-10 renal, 126%; in the test on ACHN renal it was 102%. The growth was 92% in the test on CAKI-1 renal; 116% in the test on A498 renal; 95.7% in the test on CCRF-CEM leukemia; 110% in the test with MOLT-4 leukemia; 108% in the test on SR leukemia; 101% in the test with RPMI-8226 leukemia. Moreover, the growth in the test on OVCAR-8 ovarian is 102%; in the test with OVCAR-5 ovarian it was 97.4%; in the test with OVCAR-4 ovarian it was 98.6%; with SK-OV-3 ovarian it was 103%; with IGROV1 ovarian, 114%; with OVCAR-3 ovarian, 110%. Further, the growth with HS 578T breast was 110%; in the test with NCI/ADR-RES ovarian it was 107%.
Take `COc1cc(NCCC2CCCCN2)c2ncccc2c1OC` (stereo not given): the growth in the test with SK-MEL-2 melanoma is 50.5%; in the test on EKVX NSCLC it was 114%; with SN12C renal, 81.6%; in the test on UO-31 renal, 65.3%; in the test with TK-10 renal, 104%; in the test with ACHN renal, 82.9%. The growth was 100% with CAKI-1 renal; 113% with A498 renal; 47.2% with CCRF-CEM leukemia; 43% with MOLT-4 leukemia; 73.8% with SR leukemia; 68.2% in the test on RPMI-8226 leukemia. The growth with OVCAR-8 ovarian was 62.7%; in the test on OVCAR-5 ovarian, 115%; in the test with OVCAR-4 ovarian, 36.8%; in the test with SK-OV-3 ovarian it was 116%; in the test on IGROV1 ovarian, 4.24% (active); with OVCAR-3 ovarian, 4.97% (active). Further, the growth in the test on HS 578T breast was 86.6%; with NCI/ADR-RES ovarian, 81.7%.
Take `O=C1/C(=C/N2N=C(c3ccc(Cl)cc3)CC2c2ccccc2O)SC(=S)N1c1cccc(C(F)(F)F)c1` (stereo not given): the growth in the test on SK-MEL-2 melanoma is 90.7%; with EKVX NSCLC it was 52.5%; in the test on SN12C renal, 52.6%; in the test on UO-31 renal, 24.9%; in the test with TK-10 renal, 78.3%; with ACHN renal, 55.3%. Also, the growth in the test with CAKI-1 renal was 55.5%; in the test with A498 renal, 65.8%; in the test with CCRF-CEM leukemia, 30%; in the test with MOLT-4 leukemia it was 8.36% (active); with SR leukemia, 42%; in the test on RPMI-8226 leukemia it was 25.4%. In addition, the growth is 59.7% in the test on OVCAR-8 ovarian; 82.3% with OVCAR-5 ovarian; 37% in the test with OVCAR-4 ovarian; 74% in the test on SK-OV-3 ovarian; 43.7% in the test on IGROV1 ovarian; 54.6% in the test with OVCAR-3 ovarian. Further, the growth is 71% in the test with HS 578T breast and 56.4% with NCI/ADR-RES ovarian.
For the compound `COc1ccc2[nH]cc(C3(c4c[nH]c5ccc(OC)cc45)C(=O)Nc4ccc(F)cc43)c2c1`, the growth is 98.3% in the test on SK-MEL-2 melanoma; 37% with EKVX NSCLC; 106% with SN12C renal; 62% in the test with UO-31 renal; 125% in the test with TK-10 renal; 86.7% with ACHN renal. Further, the growth in the test with CAKI-1 renal is 40.8%; in the test with A498 renal it was 60.8%; in the test with CCRF-CEM leukemia, 15.4%; in the test with MOLT-4 leukemia, 1.29% (active); with SR leukemia, 11.8%; in the test with RPMI-8226 leukemia, 40.9%. For the same compound, the growth with OVCAR-8 ovarian is 94.4%; in the test on OVCAR-5 ovarian, 94.1%; in the test with OVCAR-4 ovarian, 86.7%; with SK-OV-3 ovarian, 94.5%; in the test with IGROV1 ovarian it was 74.2%; in the test with OVCAR-3 ovarian it was 86.6%. Moreover, the growth with HS 578T breast is 73.4%; in the test with NCI/ADR-RES ovarian it was 94%.
As to `CC(=O)OC[C@H]1O[C@@H](n2c(=O)cc(N)[nH]c2=O)C(OC(C)=O)[C@@H]1OC(C)=O` (stereo not given in full), the growth with SK-MEL-2 melanoma was 105%; in the test with EKVX NSCLC, 104%; with SN12C renal, 103%; with UO-31 renal, 78.6%; in the test with TK-10 renal, 97.8%; with ACHN renal, 101%. For the same compound, the growth in the test on CAKI-1 renal was 88.8%; with A498 renal, 98.1%; in the test on CCRF-CEM leukemia it was 111%; with MOLT-4 leukemia it was 108%; with SR leukemia, 106%; in the test on RPMI-8226 leukemia, 103%. Besides, the growth in the test with OVCAR-8 ovarian is 99.4%; in the test with OVCAR-5 ovarian, 99.8%; in the test with OVCAR-4 ovarian, 110%; in the test on SK-OV-3 ovarian, 106%; with IGROV1 ovarian it was 103%; with OVCAR-3 ovarian it was 114%. Moreover, the growth was 95.7% with HS 578T breast and 103% in the test on NCI/ADR-RES ovarian.
Turning to `COc1ccc(/C=C/C(=O)CCC(=O)O)cc1OC`, the growth with SK-MEL-2 melanoma was 97.5%; in the test on EKVX NSCLC it was 109%; in the test with SN12C renal it was 101%; in the test with UO-31 renal it was 83.3%; in the test with TK-10 renal, 104%; in the test with ACHN renal, 108%. Moreover, the growth is 95.5% with CAKI-1 renal; 121% in the test with A498 renal; 95.6% with CCRF-CEM leukemia; 102% in the test with MOLT-4 leukemia; 98.5% in the test with SR leukemia; 105% with RPMI-8226 leukemia. Also, the growth is 109% with OVCAR-8 ovarian; 95.4% with OVCAR-5 ovarian; 99% with OVCAR-4 ovarian; 91% in the test on SK-OV-3 ovarian; 108% with IGROV1 ovarian; 109% with OVCAR-3 ovarian. The growth in the test on HS 578T breast was 105%; in the test with NCI/ADR-RES ovarian it was 111%.

Source of the values: PubChem BioAssay (NCI).
